Common to all, as to assay: PBM binding z-score (relative to random genomic background probes); higher = stronger binding; sequences stand for … in GC…GCGATTGACAGCGTAGAATGAAGG
In test [1] the test system is RARb homodimer (NR concentration 270 nM). The essentials: (§1)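 Random background probes are the reference for binding z-scores. These scores derive from regression-normalized fluorescence on custom Agilent 4×180K protein-binding microarrays incubated 1 h with ligand-free nuclear receptor dimers. Binding was detected with antibodies against each partner (one per run).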

Test [2] concerns RARg:RXRa (NR concentration 270 nM, RXRa partner concentration 90 nM). The essentials:
as §1

In test [3] the test system is RARg homodimer (NR concentration 270 nM). The gist of the method: as §1
For test [4], the system named is RXRa DBDmut IVT, anti-RXR (DBD mutation: RXRa K156A/R161A, NR concentration 90 nM). The gist of the method: as §1
The test system of test [5] is RXRa homodimer (NR concentration 180 nM). The essentials:
as §1

Test [6] concerns THRa:RXRa (NR concentration 90 nM, RXRa partner concentration 90 nM). The gist of the method:
as §1

Test [7] relates to THRa homodimer (NR concentration 90 nM). The gist of the method: as §1
The subject of test [8] is VDR homodimer (NR concentration 270 nM). The essentials: as §1

Regarding GGAACGGGGGCAAAGTTGATAGCATCTGTCGACG, the PBM binding z-score in test [1] was determined as 2.04; in test [2], 3.72; in test [3], 2.45; in test [4], 3.44; in test [5], 3.61; in test [6], 2.65. The PBM binding z-score stood at 0.962 in test [7] and 3.49 in test [8].

For TCTTGTAGATCACCAGGAGGTTAAGAAAGATCGA, the PBM binding z-score in test [1] was 0.751; in test [2] it was 1.15; in test [3], 0.275; in test [4] it was 0.396; in test [5], 1.14; in test [6] it was 1.01. In addition, the PBM binding z-score in test [7] was -0.466; in test [8] it was 0.109.

For the sequence GCTGCTAGGTCAGGTTGGTCAGGTAACGGGTACG, the PBM binding z-score in test [1] came out at 2.89; in test [2], 2.59; in test [3], 3.55; in test [4], 0.37; in test [5], 1.06; in test [6], 2.32. For the same sequence, the PBM binding z-score in test [7] was found to be 2.02; in test [8], 0.789.

Take CATACAGGGTCAGCTAGGTCAGAGTAGGGACGGC: the PBM binding z-score in test [1] was found to be 4.28; in test [2], 5.09; in test [3], 5.08; in test [4], 1.93; in test [5] it was 4.95; in test [6] it was 4.07. In addition, the PBM binding z-score in test [7] was determined as 2.33; in test [8], 2.85.

With CGTCCAAGGTCATAGGACGTCAGTGAAGACAGAT, the PBM binding z-score in test [1] was determined as 3.37; in test [2] it was 5.58; in test [3], 5.4; in test [4] it was 3.74; in test [5], 5.36; in test [6], 3.83. In addition, the PBM binding z-score is 2.24 in test [7] and 3.01 in test [8].

For CCTACTGGGCCTTCAGGTCATTGATATCAACGTT, the PBM binding z-score in test [1] is 2.18; in test [2] it was 1.13; in test [3], 1.39; in test [4], -0.0421; in test [5], 0.791; in test [6], 3.15. The figures for the PBM binding z-score in test [7] and in test [8] were 3.23 and 1.64, respectively.

With CGATCTAGGTCAGAACAGGACAGTGAAGGATGAT, the PBM binding z-score in test [1] turned out to be 1.97; in test [2], 2.2; in test [3], 2.89; in test [4] it was 0.851; in test [5], 0.982; in test [6] it was 3.36. Also, the PBM binding z-score is 0.505 in test [7] and -0.107 in test [8].
